Source: PubChem
Most compounds without a hit are left out; they make up all but 32% or so of the library.
PostGolgi yeast: phenotypic screen on post-Golgi transport, primary screen; post-Golgi transport phenotypic cell assay; inhibition, % at 10 µM; 98,000 tested, 0.9% active; AID 739, 2007;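 further: yeast cells grown in 1536-well plates; yeast grown about 18 h at 30C before absorbance read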
CYP2C9 inh: blockers of cytochrome P450 2C9 activity – biochemical, luminescence, ADME assay, primary screen; P11712; CYP2C9 Supersomes, luciferin-H conversion; inhibition, % at 5 µM; 96,000 tested, 20% active; AID 777, 2007;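 active means blocking of liver enzyme CYP2C9 beyond about 50% at 5 µM, limit read from the data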
Target sequence (P11712 whole entry, looked up): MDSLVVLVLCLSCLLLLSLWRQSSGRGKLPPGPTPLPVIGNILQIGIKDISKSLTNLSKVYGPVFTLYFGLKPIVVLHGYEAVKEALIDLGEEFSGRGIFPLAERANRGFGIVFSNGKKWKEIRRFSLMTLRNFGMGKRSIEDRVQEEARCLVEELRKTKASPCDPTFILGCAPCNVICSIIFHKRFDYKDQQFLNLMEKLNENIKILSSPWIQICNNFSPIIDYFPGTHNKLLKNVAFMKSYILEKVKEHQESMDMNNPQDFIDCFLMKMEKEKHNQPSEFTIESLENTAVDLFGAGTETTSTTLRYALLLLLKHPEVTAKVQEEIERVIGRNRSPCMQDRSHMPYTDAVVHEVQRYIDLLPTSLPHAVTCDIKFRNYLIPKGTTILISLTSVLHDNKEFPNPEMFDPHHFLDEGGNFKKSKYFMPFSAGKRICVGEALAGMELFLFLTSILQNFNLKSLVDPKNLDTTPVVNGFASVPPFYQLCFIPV
CYP2C19 act: human CYP2C19 activators, primary screen, biochemical, luminescence | Cytochrome P450 2C19 (Homo sapiens), P33261 | recombinant CYP2C19, luciferin-H EGE luminescence; active compounds read high; 0 = fully inhibited enzyme, 1 = untreated enzyme | activation factor at 5 µM | 96,000 tested, under 10 active;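 active means activation factor of at least 2 at 5 µM in the primary screen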;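 further: 0 = wells with 2.5 mM tranylcypromine and 1 = vehicle-only wells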
PostGolgi ctrl: growth inhibition of yeast control strain, primary screen, counter-screen for post-Golgi transport modulator project. efflux-deficient yeast background strain, growth absorbance A615, 16 h. inhibition, % at 10 µM. 98,000 tested, 5% active
CYP2C9 act: human CYP2C9 activators, primary screen, biochemical, luminescence. 96,000 tested, 1.4% active. recombinant CYP2C9, luciferin-H conversion; active compounds read high; factor 1 = untreated enzyme, 0 = blocked. Cytochrome P450 2C9 (Homo sapiens), P11712. activation factor at 5 µM;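 active means activation factor of 2 or more for CYP2C9 at a 5 µM dose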;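 further: 0 = sulfaphenazole-blocked wells and 1 = vehicle-only wells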
CYP2C19 inh: blockers of cytochrome P450 2C19 activity – biochemical, luminescence, ADME assay, primary screen; P33261; CYP2C19 Supersomes, luciferin-H EGE luminescence, 30 min; inhibition, % at 5 µM; 96,000 tested, 21% active;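 active means CYP2C19 inhibition above a set limit at 5 µM in the primary screen, cut at about 50% in these data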;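 further: plate controls were negative control wells for no effect and 2.5 mM tranylcypromine positive control for full effect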
The depositor's hits bear a star; . = no result given. Unless noted, no stated cut-off is given here; in the data, active means inhibition above about 30%; inactive means the rest.

SMILES	PostGolgi yeast	CYP2C9 inh	CYP2C19 act	PostGolgi ctrl	CYP2C9 act	CYP2C19 inh
COc1ccc2c(c1)c1ncn(CCc3ccccc3)c(=O)c1n2C	-16.5	92.1*	0.4	39.2*	0.1	58.5*
CN(C)S(=O)(=O)N1CCN(c2ccc(Cl)cc2)CC1	-1.4	30.4	0.4	4.7	0.7	62.9*
c1ccc(-c2noc(-c3cccnc3)n2)nc1	-1.4	2.9	0.7	1.5	1	25.1
COc1ccccc1N1CCN(C(=O)C(Cc2ccccc2)NC(=O)C2CCCCC2)CC1 (stereo not drawn)	-11.1	87.1*	0	14.3	0.1	98.6*
CCOc1cc(/C=N/NC(=O)CN2CCCCC2)ccc1OCc1ccccc1	-2.4	8.5	1	0.0	0.9	-1.9
COc1ccc(N2CCN(c3ncccn3)CC2)cc1	4.5	24.0	0.1	9.9	0.8	91.6*
COc1ccc(-c2c(C#N)c(SCc3c(C)noc3C)nc3c2C(=O)CC(C)(C)C3)cc1	20.6	42.6	1	24.3	0.6	4.8
CN(C)S(=O)(=O)NC(c1ccccc1)c1ccccc1	1.2	59.8*	0.2	13.5	0.4	82.8*
COc1ccc(NC(=O)C2CCN(c3cc(-c4ccccc4)nc4ncnn34)CC2)cc1OC	0.0	38.4	0.7	-7.8	0.6	25.3
COc1ccc(C(=O)/C=C(/C)N(C)C)cc1	-7.3	-0.1	0.9	5.4	1	14.9
CCOc1c(C)cc2[nH]c(CCC(=O)O)nc2c1C	-2.5	.	.	2.2	.	.
Cc1ccnc(NS(=O)(=O)c2ccc(CC(C)C)cc2)c1	18.7	37.9	0.3	21.3	0.6	71.5*
CN1C(=O)Cc2cc(S(=O)(=O)N3CCOCC3)ccc21	1.7	-7.4	1	50.8*	1.1	-1.4
COc1ccc(Cl)cc1C(=O)Nc1nnn(C)n1	-4.7	-99.9	1.1	-7.1	2*	-6.6
COC(=O)c1nn(-c2ccccc2)c(Sc2ccc(Br)cc2)c1/C=N/O	2.8	73.4*	0.6	9.4	0.3	38.6
OC(CCN1CCOCC1)(c1ccc(Cl)cc1)C1CCCCC1 (stereo not drawn)	16.0	21.9	0.9	10.7	0.8	10.0
CN(C)S(=O)(=O)c1c(Cl)cccc1Cl	-13.2	-30.6	0.9	2.5	1.3	8.2
COc1ccc(CNC(=O)c2cnc3cc(C)ccn3c2=O)cc1	-15.9	19.5	0.4	14.6	0.8	61.8*
O=C(CSc1ncnc2ccccc12)Nc1ccc2c(c1)OCO2	-0.4	40.0	0.4	-6.3	0.6	61.5*
Cc1ccc(N(CC(O)Cn2c3ccccc3c3ccccc32)S(C)(=O)=O)cc1 (stereo not drawn)	18.3	96.5*	0.1	51.0*	0	94.1*
COc1ccc(/C(O)=C2/C(=O)C(=O)N(CCCN(C)C)C2c2ccc(C)o2)cc1Cl (stereo not drawn)	16.4	32.9	1	-1.7	0.7	2.4
Cc1ccc(C)c(S(=O)(=O)N2C(=S)NC(=O)C2C(C)C)c1 (stereo not drawn)	-3.0	95.4*	0.4	10.8	0	55.5*
COc1ccc2nc(NC(=O)CSc3nc(C)cc(C)n3)sc2c1	2.1	84.2*	0.1	27.4	0.2	89.9*
CCCCN(C)CCCNC(=O)c1ccc(N2CCCC2=O)cc1	-5.5	-4.6	1	19.2	1	-4.7
O=C(CSCSCC(=O)NCC1CCCO1)NCC1CCCO1 (stereo not drawn)	16.8	-5.9	1.2	-1.6	1.1	-17.1
CCOc1ccccc1NC(=O)CN(C)S(=O)(=O)c1cccc2nsnc12	0.8	.	.	12.2	.	.
CN(C)CCNc1nc(-c2ccccc2)nnc1C(F)(F)F	2.8	-5.9	1.1	1.9	1.1	-8.4
COC(=O)c1ccccc1NC(=O)c1cc(-c2ccc(O)cc2)on1	0.2	-59.3	1.1	16.5	1.6	-7.6
Cc1onc(-c2ccccc2Cl)c1C(=O)NCC1CCCO1 (stereo not drawn)	-2.5	10.2	0.6	-2.3	0.9	38.7
COC(=O)CSc1nc(NC(C)C)nc(N2CCOCC2)n1	-0.2	24.2	0.5	7.7	0.8	50.4*
